This is a sample that favours compounds with a hit; in the whole collection about 1.3% have one here.
A1 inh: inhibitors of the anti-apoptotic protein A1, read as caspase activation | hit rate 0.066% among 330,000 | MEF A1-2A-BIM cells, Caspase-Glo 3/7 luminescence, 3 h; percent of clofoctol response, vehicle zero | caspase activation, % (concentration not given with the values);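 active = over half of replicate activation scores above 10%, or exactly half above 10 with the replicate mean above 10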
NTR1 agonist: NTR1 (human) agonism; AID 493036; activation, % at 20 µM; hit rate 0.17% among 330,000; P30989; NTR1-U2OS beta-arrestin-GFP spot imaging, agonist mode;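 active = activation at or above 40% of the spot to cytoplasm intensity ratio, with at least 20 cells analyzed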;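 also: 0% = DMSO without peptide and 100% = 100 nM NTR1 peptide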
B2AR ag: activates human beta-2 adrenergic receptor causing internalization. hit rate 0.43% among 340,000. response, % (concentration not given with the values). P07550. Am2.2-beta2AR cells, FAP receptor internalization, flow cytometry;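 active = response above a set limit, near 3 SD of response in nonfluorescent compounds, cut at about 42% in these data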
GRK2 aptamer HTS: human GRK2 inhibition via aptamer displacement; P25098; bead flow cytometry, FAM-aptamer displacement from GRK2; inhibition of aptamer binding, % at 10 µM; hit rate 0.59% among 330,000; AID 488847;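 active = inhibition of aptamer binding above 40%, roughly 3 SD of noise, on plates passing a quality check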;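 also: median bead fluorescence of bound FAM aptamer so fluorescent compounds give negative values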
Target sequence (P25098 whole entry, looked up): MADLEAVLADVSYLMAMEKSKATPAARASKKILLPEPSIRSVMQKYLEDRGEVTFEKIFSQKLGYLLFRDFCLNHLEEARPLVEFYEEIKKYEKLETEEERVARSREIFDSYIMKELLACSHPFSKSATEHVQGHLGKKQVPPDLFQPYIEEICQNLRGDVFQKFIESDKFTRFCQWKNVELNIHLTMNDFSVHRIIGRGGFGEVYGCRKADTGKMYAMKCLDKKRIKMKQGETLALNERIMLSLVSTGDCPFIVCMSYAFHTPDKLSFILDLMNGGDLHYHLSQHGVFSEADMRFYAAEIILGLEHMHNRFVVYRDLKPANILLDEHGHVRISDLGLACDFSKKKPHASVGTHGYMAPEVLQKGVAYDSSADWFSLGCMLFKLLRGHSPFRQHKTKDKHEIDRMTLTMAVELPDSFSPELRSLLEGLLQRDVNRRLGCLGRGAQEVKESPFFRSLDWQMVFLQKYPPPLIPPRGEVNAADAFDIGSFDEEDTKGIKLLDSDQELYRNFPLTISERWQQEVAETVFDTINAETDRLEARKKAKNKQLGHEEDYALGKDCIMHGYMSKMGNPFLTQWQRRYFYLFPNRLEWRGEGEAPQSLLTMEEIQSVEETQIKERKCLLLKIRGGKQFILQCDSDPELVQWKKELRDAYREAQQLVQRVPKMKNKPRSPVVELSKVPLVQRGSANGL
VLA-4 inh: inhibition in a human VLA-4 binding assay; P13612; VLA-4 expressing cells, ligand binding flow cytometry; inhibition, % (about 7 µM as worked out from the volumes in the protocol); hit rate 0.2% among 330,000; AID 2557; in the data active = inhibition above about 50%
Beta2AR ag CP1: activates human beta-2 adrenergic receptor; AID 540358; shares compounds with B2AR ag; hit rate 25% among 1,100; percent response (surface receptor), % at 10 µM; Am2.2-beta2AR cells, FAP surface receptor, flow cytometry; stronger effect = lower value;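 active = surface receptor percent response at or below 58%, roughly 3 SD from nonfluorescent compounds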
FAP fluor counter: fluorescence artifact in beta-2AR agonist FAP counterscreen. 1,100 tested, under 10 active. calls only at 10 µM. Am2.2 cells, FAP fluorogen flow cytometry; stronger effect = lower value. shares compounds with B2AR ag. AID 588765;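 active = percent response below a set limit in fluorescence channel 1 and below 50% in channel 8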
* marks the source's active call; other numbers are inactive results; i = inactive; . = no result given; ! = not active in a repeat.

SMILES	A1 inh	NTR1 agonist	B2AR ag	GRK2 aptamer HTS	VLA-4 inh	Beta2AR ag CP1	FAP fluor counter
COc1ccccc1CNC(=O)CCn1c(=O)[nH]c2ccsc2c1=O	-0.1	1.2	2.0	0.0	2.8	53.8*!	i
CN(C(=O)c1ccc(NC(=O)Cc2cccc(NC(=O)C3CCN(C(=O)C4CCCC4)CC3)c2)cc1)C1CCCC1	-3.7	-0.9	47.3*	0.0	3.9	82.0	i
Cc1ccc(S(=O)(=O)Nc2cccc3cccnc23)cc1	-0.1	12.6	44.9*	5.0	7.3	87.4	i
Cc1cccc(NC(=O)CCNC(=O)c2ccc(Br)cc2)c1	-0.1	-0.4	-1.0	0.0	5.8	.	.
CCn1c(=S)sc2c(=O)[nH]c(SCC(=O)Nc3cc(OC)ccc3OC)nc21	2.2	-0.2	31.9	0.0	12.7	.	.
CN[C@H]1CC[C@@H](c2ccc(Cl)c(Cl)c2)c2ccccc21	1.2	0.7	50.3*!	2.0	-3.2	81.1	i
CCC(=O)N1CCc2cc(Br)cc(S(=O)(=O)N(C)c3ccc(OC)cc3)c21	0.2	3.4	100.9*	14.0	-3.2	19.2*	i
O=C1CC(N2CCN(c3ccc(Cl)cc3)CC2)C(=O)N1c1ccccc1 (stereo unspecified)	0.1	-0.2	-9.4	1.0	18.4	.	.
O=C(CCNC(=O)c1ccccc1Cl)Nc1nc(-c2ccccc2Cl)cs1	-0.4	0.0	4.3	0.0	-3.5	.	.
COC(=O)[C@@H](NC(=O)c1cc(COc2cncc(Cl)c2)on1)c1ccccc1	0.0	0.2	2.4	0.0	8.4	97.2	i
CN1C/C(=C/c2ccncc2)C(=O)/C(=C/c2ccncc2)C1	2.1	-1.8	6.7	2.0	0.5	.	.
CCC1CCCCN1CCCNC(=O)Cn1cnc2sc(C)c(S(=O)(=O)N3CC(C)CC(C)C3)c2c1=O (stereo unspecified)	0.6	-1.7	58.9*	0.0	9.8	89.4	i
CCOc1ccc(-n2nc3ccc(NC(=O)c4ccc5c(c4)OCCO5)cc3n2)cc1	2.1	2.8	69.0*	0.0	12.2	97.6	i
COc1cccc(OC)c1C(=O)Nc1cccc(-c2ccc(N3CCOCC3)nn2)c1	-2.1	0.4	10.8	0.0	1.6	.	.
O=C1C=C(O)CC(c2ccc(Cl)c(Cl)c2)C1 (stereo unspecified)	-0.7	-0.8	0.8	0.0	0.0	.	.
COc1ccc(NC(=O)CCS(=O)(=O)c2cccc3nonc23)cc1	0.8	1.6	-0.3	1.0	-0.3	.	.
CC(C)(NC(=O)NC(CO)c1ccccc1)c1cccc(C(C)(C)NC(=O)NC(CO)c2ccccc2)c1 (stereo unspecified)	1.0	-0.8	-8.3	0.0	5.7	109.6	i
COc1ccc(OC)c(N(CC(=O)Nc2ccccc2C(=O)NCc2ccco2)S(C)(=O)=O)c1	0.3	-2.1	0.5	5.0	-1.0	.	.
CCn1c2ccccc2c2cc(CNCc3ccc(OC)cc3OC)ccc21	0.3	28.6	50.8*	0.0	35.5	75.9	i
c1ccc(-c2nnc(SCc3nc4ccccc4[nH]3)n2Cc2ccco2)cc1	-0.4	1.1	-11.9	0.0	-10.3	137.6	i
Cc1cccc(NC2=C(Cl)C(=O)OC2OC(C)C)c1 (stereo unspecified)	0.5	1.2	-2.5	0.0	-0.8	.	.
O=[N+]([O-])c1ccc2nc(CCCc3nc4ccc([N+](=O)[O-])cc4[nH]3)[nH]c2c1	0.3	-1.1	54.4*	0.0	-1.8	120.9	i
Cc1coc2c(C)c3oc(=O)c(CCC(=O)N[C@@H](C)C(=O)N[C@@H](Cc4ccccc4)C(=O)O)c(C)c3cc12	1.0	2.8	-2.9	0.0	-23.0	.	.
CCC(=O)N1CCc2cc(Br)cc(S(=O)(=O)CC(=O)OC)c21	-0.2	2.5	9.3	1.0	-11.8	.	.
Cn1c(SC2=CS(=O)(=O)c3ccccc32)nc2ccccc21	0.2	0.9	73.8*	5.0	-3.6	75.0	i
SMILES	A1 inh	NTR1 agonist	B2AR ag	GRK2 aptamer HTS	VLA-4 inh	Beta2AR ag CP1	FAP fluor counter
Cc1cc(CN(C)C(=O)c2cc(COc3ccc(C)c(C)c3)on2)on1	-0.3	0.0	-15.4	0.0	17.0	.	.
CCCc1ccc(OCc2nc(-c3ccc(NC(=O)c4cccs4)cc3)no2)cc1	-5.9	-0.8	-5.1	0.0	-25.0	75.2	i
O=C(Nc1cccc(C(=O)NC2CCCC2)c1)c1ccccc1	-0.3	1.1	-5.4	0.0	-7.5	.	.
CN(C(=O)c1ccccc1C(=O)OCC(=O)c1ccc(F)cc1)c1ccccc1	0.0	-0.1	3.3	0.0	1.2	.	.
CN(C(=O)c1ccc(NC(=O)Cc2cccc(NC(=O)C3CCN(C(=O)C4CC4)CC3)c2)cc1)C1CC1	.	.	-5.8	.	.	117.2	i
COc1cccc(CN(C)C(=O)C2CCN(S(=O)(=O)c3cccs3)CC2)c1OC	-0.3	-2.6	2.6	0.0	2.5	.	.
COc1ccc(NC(=O)c2ccccc2NC(=O)CSc2ccccc2)cc1	-0.6	-0.1	-4.3	0.0	-13.3	.	.
O=C(CCn1c(=O)[nH]c2ccsc2c1=O)N1CCc2ccccc2C1	-0.8	-1.7	-27.6	4.0	21.1	149.8	i
O=C(Nc1ccc(NC(=O)c2ccccc2Cl)nc1)c1ccco1	-0.4	0.4	5.8	1.0	-6.8	.	.
CC(NS(=O)(=O)c1ccc2c(c1)c(=O)n(C)c(=O)n2C)C(=O)NC1CCCCC1 (stereo unspecified)	-0.7	1.4	2.6	1.0	11.0	.	.
Cc1nnc(NC(=O)c2ccc(N3CCCC3=O)cc2)s1	.	-0.9	0.8	.	.	.	.
Cc1ccc(C(=O)C2CCOC(C)(C)C2)cc1 (stereo unspecified)	-0.1	0.9	-3.8	2.0	-0.6	.	.
CC1=C(C(=O)Nc2ccc(C(=O)N3CCN(c4ccccc4F)CC3)cc2)SCCO1	1.0	-0.4	72.9*	2.0	3.1	21.1*	i
Cc1ccccc1NC(=O)CCCNC(=O)c1ccc(Cl)cc1	0.2	-1.3	11.3	1.0	-0.4	.	.
CC(=O)Oc1ccc(C(=O)Nc2cccc(C(=O)c3cccc(NC(=O)c4ccc(OC(C)=O)cc4)c3)c2)cc1	0.4	2.7	57.4*	0.0	-8.6	100.2	i
O=C(Cc1cccs1)Nc1nnc(SCc2cccc3ccccc23)s1	0.1	9.6	-2.2	3.0	12.5	.	.
COc1cc(NC(=O)c2ccc(N)nc2)cc(C(=O)Nc2cccc(C(F)(F)F)c2)c1	1.4	-3.4	42.9*	0.0	9.1	66.8	i
CCN(CC)C(=O)Cn1cc(C(=O)C(=O)N2CCCc3ccccc32)c2ccccc21	-0.5	0.2	2.5	3.0	-0.4	.	.

Screens from PubChem BioAssay.
